# Source: PubChem BioAssay (National Center for Advancing Translational Sciences (NCATS))
# BAZ2B block: BAZ2B (human) inhibition | Potency, µM (series often up to 114 µM), without a hit: top-dose activity change, negative = inhibition, most hits filed as inhibitors | AID 504333 | 4.4% of 360,000 active | AlphaScreen BAZ2B-H3K14Ac peptide displacement; further: on the % scale 0 is the no-effect control and ±100 the full control effect; nearly all actives have a fitted effect of over 60% in size
#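 AlphaScreen displacement of biotin-H3(5-23)K14Ac peptide (50 nM final) from BAZ2B (50 nM final) in PBS pH 7.4, 0.01% Tween-20; complex preformed 30 min RT, then compounds (top 110 uM) 30 min RT, beads 20 min dark.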
# L3MBTL1 block: blocks human L3MBTL1; AID 485360; Potency, µM (series often up to 57.1 µM), for inactives: at the highest dose activity, negative = inhibition, hits mostly inhibitors; 0.66% of 230,000 active; AlphaScreen L3MBTL1–H3K9me1 peptide binding; Q9Y468; further: on the % scale 0 is the no-effect control and ±100 the full control effect; nearly all actives have a fitted effect of over 60% in size
#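 Read-out is AlphaScreen signal from streptavidin donor and nickel chelate acceptor beads (10 ug/mL final each) bridging L3MBTL1 (50 nM) and biotinylated K9-monomethylated H3(1-15) peptide (75 nM), after 30 min compound exposure at room temperature.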
# JMJD2A Tudor inh: inhibitors of human JMJD2A Tudor domain | O75164 | AlphaScreen JMJD2A-Tudor / H3K4me3 peptide binding | Potency, µM (titrated, usually from 114 µM), without a hit: top-dose activity change, negative = inhibition, usual class: inhibitors | 4.4% of 390,000 active | AID 504339; further: on the % scale 0 is the no-effect control and ±100 the full control effect; nearly all actives have a fitted effect of over 50% in size
# Target sequence (O75164 whole entry, looked up, the tested form may be a part): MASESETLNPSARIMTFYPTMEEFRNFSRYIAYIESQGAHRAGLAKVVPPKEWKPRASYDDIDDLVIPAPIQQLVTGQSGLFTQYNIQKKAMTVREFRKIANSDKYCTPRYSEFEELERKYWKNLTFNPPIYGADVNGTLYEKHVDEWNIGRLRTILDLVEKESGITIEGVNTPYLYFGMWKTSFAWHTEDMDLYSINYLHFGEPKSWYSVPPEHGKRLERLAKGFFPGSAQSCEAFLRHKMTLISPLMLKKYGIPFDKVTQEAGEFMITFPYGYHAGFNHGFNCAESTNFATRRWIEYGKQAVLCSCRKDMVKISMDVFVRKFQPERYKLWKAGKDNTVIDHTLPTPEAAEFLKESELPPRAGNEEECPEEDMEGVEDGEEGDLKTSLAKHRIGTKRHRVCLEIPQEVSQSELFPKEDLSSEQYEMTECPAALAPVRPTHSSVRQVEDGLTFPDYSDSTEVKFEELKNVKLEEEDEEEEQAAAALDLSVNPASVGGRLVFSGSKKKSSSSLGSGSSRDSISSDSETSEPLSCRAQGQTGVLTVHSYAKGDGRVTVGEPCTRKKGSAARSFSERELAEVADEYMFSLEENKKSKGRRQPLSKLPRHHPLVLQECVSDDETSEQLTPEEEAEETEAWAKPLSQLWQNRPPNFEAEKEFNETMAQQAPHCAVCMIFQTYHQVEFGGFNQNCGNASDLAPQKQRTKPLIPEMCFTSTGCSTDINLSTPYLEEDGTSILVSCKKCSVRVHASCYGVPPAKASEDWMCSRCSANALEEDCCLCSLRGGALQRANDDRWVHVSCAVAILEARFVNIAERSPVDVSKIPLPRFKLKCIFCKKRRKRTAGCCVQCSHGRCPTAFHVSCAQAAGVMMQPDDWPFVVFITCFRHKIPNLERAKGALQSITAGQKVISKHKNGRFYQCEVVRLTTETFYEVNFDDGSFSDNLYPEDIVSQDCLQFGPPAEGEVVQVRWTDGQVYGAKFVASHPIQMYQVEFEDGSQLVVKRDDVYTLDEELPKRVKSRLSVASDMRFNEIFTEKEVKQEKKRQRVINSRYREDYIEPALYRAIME
# HP1b binding inh: inhibitors of HP1-beta chromodomain binding to methylated histone tails; P83916; AlphaScreen HP1-beta / biotin-H3K9me3 peptide binding; Potency, µM (titrated, usually from 114 µM), without a hit: at the top dose activity change, negative = inhibition, usual class: inhibitors; 0.56% of 390,000 active; AID 540317; further: nearly all actives have a fitted effect of over 70% in size
#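 AlphaScreen: HP1-beta (50 nM) preformed 30 min with biotin-H3(1-18)K9me3 peptide (50 nM) in PBS pH 7.4, 0.01% Tween-20. Compound added for 30 min at RT, then streptavidin donor/nickel chelate acceptor beads (10 ug/mL) for 30 min.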
# G9a block: blocks human histone lysine methyltransferase G9a; Q96KQ7; G9a H3K9 monomethylation, AlphaScreen, 2 h; Potency, µM (series often up to 102 µM), for the others: top-dose activity, negative = inhibition, most hits filed as inhibitors; 8.8% of 350,000 active; AID 504332; further: on the % scale 0 is the no-effect control and ±100 the full control effect; nearly all actives have a fitted effect of over 75% in size
#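 AlphaScreen detection with an anti-monomethyl H3K9 antibody quantified product after a 2 h room-temperature reaction containing 500 nM biotinylated H3K9 peptide, 20 µM SAM and 20 nM enzyme, which had been preincubated 15 min with compound.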
# Sfp inh: Sfp phosphopantetheinyl transferase inhibition; 3.5% of 310,000 active; Potency, µM, for inactives: largest response in the series, negative = inhibition, most hits filed as inhibitors; Biochemical Sfp PPTase activity, qHTS; AID 1490;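 further: the enzyme is Sfp with the accession as filed and its product quenches rhodamine fluorescence; 0% = enzyme reaction without inhibitor and -100% = no enzyme wells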
#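 With Hepes-Na pH 7.6 buffer containing 10 mM MgCl2, Sfp (15 nM) modified BHQ-2-YbbR (12.5 uM) using rhodamine-CoA (5 uM). Two reads 30 minutes apart at 525/598 nm yielded each well's rate.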
# * hit, by the source's call; u = inconclusive; x = no result given; ! = not active in a repeat; [ ] = dose if it differs, or a comment. Shown are actives, neighbours in structure and some others; about 12% of the full set was active somewhere. The call rests on the fitted dose curve; in most records, active means well fitted curve in the direction sought with a large enough effect; inconclusive means small, poorly fitted or top-dose-only effect, or another doubt; inactive means no such curve, though single readings can be large; an effect the other way counts as inactive or inconclusive. Potency means the concentration at half of the fitted maximal effect.
SMILES,BAZ2B block,L3MBTL1 block,JMJD2A Tudor inh,HP1b binding inh,G9a block,Sfp inh
N#CC1=C(N)Nc2ncnn2C1c1ccc(F)cc1 (stereo unspecified),14%,2%,-4%,40%,40µM*,5%
Cc1c(C(=O)N2CCC(C)CC2)c(S(=O)(=O)N2CCN(c3cccc(Cl)c3)CC2)c(C)n1C,u,x,u,-11%,0%[12.7 µM],x
O=C1Cc2cc(S(=O)(=O)N3CCN(c4ccc(F)cc4)CC3)ccc2N1,x,x,-26%[229 µM],x,x,x
CCN1/C(=C2/SC(=S)N(C)C2=O)C=Cc2cc(C)ccc21,x,x,-23%,8%,x,x
COc1ccc(/C=C/C(=O)NCC(c2ccc(F)cc2)N2CCOCC2)cc1OC (stereo unspecified),-2%,x,-5%[11.4 µM],51%,79µM*,3%
Cc1ccc(S(=O)(=O)N2CCC3(CC2)OCCO3)cc1,1%,x,-10%,30%,-6%,10%
COc1ccc2[nH]c3c(NCCC4=CCCCC4)ncnc3c2c1,28µM*,x,50µM*,-21%,-18%[59 µM],-16%
CCc1ccc(C(=O)NNc2ccc(F)cc2F)cc1,-14%,5%,u,-3%,-124%[59 µM],7%
COc1cccc(Nc2ncc3nc(-c4ccc(F)cc4)c(=O)n(C[C@H]4CCCO4)c3n2)c1,x,x,x,x,15%[12.7 µM],-11%
COc1ccc(-c2nnc3n2N=C(c2cc(OC)ccc2OC)CS3)c(OC)c1,x,x,-9%,x,x,2%
CCN(CC)c1ccc(NC(=O)CN2CCN(c3ccccc3F)CC2)cc1,40µM*,u,56µM*,50µM*,8.9µM*,-3%
Cc1sc(NC(=O)c2oc3ccccc3c2C)c(C#N)c1C,5%,8%,-1%,14%,u,7%
Cc1noc(C)c1NC(=O)Nc1cccc2c1O[C@H](CN(C)C(=O)NC1CCCCC1)[C@@H](C)CN([C@H](C)CO)C2=O,x,0%,-23%,34%,x,x
CN(C)CCCN(C(=O)c1ccc(S(=O)(=O)N(C)C)cc1)c1nc2ccc(F)cc2s1,-17%,-11%,-5%,44%,-33%,13%
COc1[nH]c(/N=C/c2ccccc2)c(C#N)c1C#N,u,-7%,45µM*!,-32%,3.2µM*,-9%
COc1ccccc1OCC(=O)NCC(c1ccc(Cl)cc1)N1CCCCC1 (stereo unspecified),-4%,x,-24%,8%,-3%[59 µM],x
CCOC(=O)C1=C(CN2CCCCC2)NC(=O)NC1c1ccc(OC)cc1 (stereo unspecified),-10%,x,-5%,2%,-22%[59 µM],x
O=C(O)c1cc(N/N=C/c2ccc(-c3ccccc3)cc2)ccc1Cl,u,x,32µM*,-25%,17%[0.501 µM],-20%
Cc1ccccc1CNC(=O)CCC(=O)N1CC2CCCN2c2ccccc21 (stereo unspecified),u,x,u,-11%,-25%[59 µM],x
Cc1ccc(N2C(S)=C(C#N)C(=O)NC2c2ccco2)cc1 (stereo unspecified),-17%,18%,-21%,20%,28µM*,-87%
NC(=O)c1cc[n+](CC2=C(C(=O)O)N3C(=O)[C@@H](NC(=O)[C@H](c4ccccc4)S(=O)(=O)[O-])[C@@H]3SC2)cc1,x,x,x,x,5.6µM*,u
c1coc(-c2nc(-c3ccco3)c(-c3ccco3)nc2-c2ccco2)c1,28µM*,10µM*,7.9µM*,u,11µM*,35µM*
Cc1cc(C(=O)NNC(=S)NC(=O)/C=C/c2ccccc2Cl)n[nH]1,22µM*,x,50µM*,-17%,28µM*,7%
COc1cccc(NC(=O)C(C)(C)C)c1,-8%,3%,-16%,17%,3.2µM*,x
CCOc1ccc(CNC(=O)c2ccccc2NC(=O)C2=CSCCO2)cc1,-17%,x,32µM*,-2%,-11%,-20%
SMILES,BAZ2B block,L3MBTL1 block,JMJD2A Tudor inh,HP1b binding inh,G9a block,Sfp inh
CCCOC(=O)c1ccc(NS(=O)(=O)c2cccs2)cc1,3%,-1%,-22%,28%,-1%[12.7 µM],-3%
Cc1nn(C)c(=S)[nH]c1=S,x,x,-8%,6%[57 µM],x,x
C#CCOCCOCCOCCNc1nc(N2CCN(C(=O)[C@H]([C@@H](C)CC)n3cc([C@@H](N)Cc4ccc(O)cc4)nn3)CC2)nc(N2CCN(C(=O)[C@H](Cc3ccc(O)cc3)n3cc([C@@H](N)C(C)CC)nn3)CC2)n1 (stereo partly specified),79µM*,-14%,22µM*,8%,u,0%
CCOC(=O)CSc1nnc(NCC(=O)OC)c(=O)[nH]1,11%,x,-16%,7%,u,56µM*
c1ccc(C[n+]2cccc(-c3ccccc3)c2)cc1,3%,7%,-17%[57.1 µM],21%,7%[59 µM],0%
Cc1cccc(N(CC(=O)NC2CCCC2)C(=O)CS(=O)CC(=O)Nc2ccc3c(c2)OCO3)c1C (stereo unspecified),-11%,-4%,-12%[57.1 µM],33%,7.9µM*,-12%
COc1cccc(C(=O)NC(=S)Nc2ccc3c4c(cccc24)CC3)c1,-9%,-8%,u,-20%,23%[0.501 µM],-12%
CCOC(=O)c1cc(-c2ccc(C)cc2)n(CC(=O)Nc2ccc(OC)cc2OC)c1C,2%,x,-9%,30%,3%[59 µM],x
CC1=NN(c2ccccc2)C(=O)/C1=C\c1ccc(Br)s1,11µM*,u,10µM*,u,8.9µM*,-5%
CC1=CC(=NOC(=O)/C=C/c2ccccc2)C=C(C)C1=O,13µM*,-8%,-27%,-21%,30%[0.501 µM],-19%
CC1CCN(C(=O)c2ccccc2NC(=O)c2cccc(S(=O)(=O)N(C)C)c2)CC1,-8%,x,13%,37%,52%,13%
COc1ccc(N2CCN(C(=O)CSc3nnc4c(C)cc5c(C)cc(C)cc5n34)CC2)cc1,6%,-1%,u,-21%,u,-17%
O=C(CNCc1ccc(Cl)cc1)Nc1cc(S(=O)(=O)N2CCCC2)ccc1Cl,x,x,3.5µM*,u,x,x
O=C(Cc1ccccc1F)Nc1ccccc1N1CCCC1,-13%,x,u,10%,68%,14%
CN(C)C(=O)c1ccc(-c2ccc3ncnc(NCc4ccccc4)c3c2)cc1,x,x,x,x,9%[0.501 µM],17%
Cc1cc(C(=O)CN2C(=O)C(=O)N(Cc3ccccc3)C2=O)c(C)n1-c1ccccc1F,-17%,-9%,-18%,3%,-4%,24%
COC(=O)C1=C(C)OC(N)=C(C#N)C1c1ccsc1 (stereo unspecified),13%,-2%,-8%,30%,u,0%
Cc1cc(C(=O)O)ccc1N=Cc1c(O)ccc2ccccc12,-7%,-1%,u,1%,2.5µM*,-1%
C=CCn1c(-c2csc3c2CCC(C)C3)n[nH]c1=S (stereo unspecified),-35%,-4%,u,6%,1.4µM*,6%
CC(C(=O)Nc1ccc2c(c1)OCO2)N1CCN(C)CC1 (stereo unspecified),45µM*,3%,0.79µM*,22µM*,14µM*,u
COc1ccc(OCC(=O)Nc2cc(-c3nc4ccccc4o3)ccc2Cl)cc1,-18%,x,-10%,43%,3%[59 µM],x
Cc1ccc(NC(=O)C2C3C=CC(O3)C2C(=O)O)c(C)c1 (stereo unspecified),-2%,3%,-10%,35%,40µM*,-9%
